# Where “and” joins values, the source holds several entries; their conditions need not be identical. Equal values may be shown once. Records with an inconclusive call do not appear. A call without a number means that no potency is given here. Calls of active or inactive are those of the source. Unless noted, calls come from the whole dose curve; as a rule, active = well fitted curve in the direction sought with a large enough effect in the repeat runs; inconclusive = weak or mixed curves; inactive = flat fitted curve, though single readings scatter.
# System: not listed separately
# Assay: qHTS assay to test for compound auto fluorescence at 460 nm (blue) in HepG2 cell free culture (AID 720685)
# Conditions: Cell-free culture medium, blue autofluorescence 405/460 nm; series mostly up to 91.3 µM
# In short: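 Cell-free plates of MEM plus 10% FBS received 23 nL compound or DMSO vehicle; blue-channel (405/460 nm) intensity scored against triamterene as reference fluorophore.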
row,SMILES,Potency
1,CCCCOCCOCCOC(=O)CCCCC(=O)OCCOCCOCCCC,inactive
2,OC1CCCC1,inactive
3,Oc1ccc2ccccc2c1,inactive
4,CC1=CC[C@H]2C[C@@H]1C2(C)C,inactive
5,CC1=C(/C=C/C(C)=C/C=C/C(C)=C/CO)C(C)(C)CCC1,inactive
6,CCOC(=O)C1OC1c1ccccc1 (configuration not stated),inactive
7,ClC1=C(Cl)C(Cl)(Cl)C(Cl)=C1Cl,inactive
8,CCCCCC/C=C/CCCCCCCC(=O)O,inactive
9,O=Nc1ccc(O)cc1,inactive
10,CC(C)(N=C=O)c1cccc(C(C)(C)N=C=O)c1,inactive
11,CN(CCOc1ccc(CC2SC(=O)NC2=O)cc1)c1ccccn1 (configuration not stated),inactive
12,NC(=O)NNc1ccccc1,inactive
13,Nc1c(S(=O)(=O)O)cc(Br)c2c1C(=O)c1ccccc1C2=O,inactive
14,CCCCCCCCCCCCOCC1CO1 (configuration not stated),inactive

# System: not listed separately
# Assay: qHTS assay to test for compound auto fluorescence at 535 nm (green) in HepG2 cell free culture (AID 720686)
# Conditions: Cell-free medium, green autofluorescence 485/535 nm; series mostly up to 91.3 µM
row,SMILES,outcome
1,CCc1ccccc1O,inactive
2,O=C1N=C(O)CN1/N=C/c1ccc(-c2ccc([N+](=O)[O-])cc2)o1,inactive
3,C=C1CC[C@H](O)CC1=C/C=C1\CCC[C@]2(C)[C@@H]([C@H](C)/C=C/[C@H](C)C(C)C)CC[C@@H]12,inactive
4,O=[N+]([O-])c1cc(N(CCO)CCO)ccc1NCCO,inactive
5,CCCCC(CC)COC(C)=O (configuration not stated),inactive
6,CCCCCCCCCC(=O)O,inactive
7,OCC#CCO,inactive
8,Cc1cc(NS(=O)(=O)c2ccc(N)cc2)no1,inactive
9,CC1COc2ccccc2N1C(=O)C(Cl)Cl (configuration not stated),inactive
10,CCCCCCC(C)(C)S,inactive
11,CC(C)NCC(O)COc1cccc2ccccc12 (configuration not stated),inactive
12,CCCCCCCCCCC=CC1CC(=O)OC1=O (configuration not stated),inactive
13,O=S(=O)(Oc1ccc(Cl)cc1Cl)c1ccccc1,inactive
14,Cc1cc(O)cc(C)c1Cl,inactive
15,NCCNCCNCCNCCN,inactive
16,CC(C)(C)C(=O)C1C(=O)c2ccccc2C1=O,inactive
17,CCCCOCCOCCOC(=O)CCCCC(=O)OCCOCCOCCCC,inactive
18,Oc1ccc2ccccc2c1,inactive
19,CC1=CC[C@H]2C[C@@H]1C2(C)C,inactive
20,CCOC(=O)C1OC1c1ccccc1 (configuration not stated),inactive
21,ClC1=C(Cl)C(Cl)(Cl)C(Cl)=C1Cl,inactive
22,O=Nc1ccc(O)cc1,inactive
23,CN(CCOc1ccc(CC2SC(=O)NC2=O)cc1)c1ccccn1 (configuration not stated),inactive
24,Nc1c(S(=O)(=O)O)cc(Br)c2c1C(=O)c1ccccc1C2=O,inactive
25,CCCCCCCCCCCCOCC1CO1 (configuration not stated),inactive

# System: not listed separately
# Assay: qHTS assay to test for compound auto fluorescence at 460 nm (blue) in HepG2 cells (AID 720687)
# Conditions: autofluorescence 405/460 nm, 1 h; series mostly up to 91.3 µM
# In short: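 Cells (2,000/well in MEM with 10% FBS) attached overnight at 37 C, then were exposed to compound or DMSO for 1 hr at 37 C, 5% CO2. Fluorescence read at Ex/Em 405/460 nm, expressed as triamterene-equivalent signal.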
row,SMILES,outcome
1,CCc1ccccc1O,inactive
2,CN(C)c1cccc(O)c1,inactive
3,C=C1CC[C@H](O)CC1=C/C=C1\CCC[C@]2(C)[C@@H]([C@H](C)/C=C/[C@H](C)C(C)C)CC[C@@H]12,inactive
4,O=[N+]([O-])c1cc(N(CCO)CCO)ccc1NCCO,inactive
5,CCCCC(CC)COC(C)=O (configuration not stated),inactive
6,CCCCCCCCCC(=O)O,inactive
7,OCC#CCO,inactive
8,CC1CC(OC(=O)c2ccccc2O)CC(C)(C)C1 (configuration not stated),inactive
9,CCCCCCC(C)(C)S,inactive
10,CC(=O)[C@@]1(O)CC[C@H]2[C@@H]3CCC4=CC(=O)CC[C@]4(C)[C@H]3CC[C@@]21C,inactive
11,CC(C)NCC(O)COc1cccc2ccccc12 (configuration not stated),inactive
12,O=S(=O)(Oc1ccc(Cl)cc1Cl)c1ccccc1,inactive
13,Cc1cc(O)cc(C)c1Cl,inactive
14,NCCNCCNCCNCCN,inactive
15,Cc1ccc(C(=O)O)o1,inactive
16,CC1=CC[C@H]2C[C@@H]1C2(C)C,inactive
17,CC1=C(/C=C/C(C)=C/C=C/C(C)=C/CO)C(C)(C)CCC1,inactive
18,CCOC(=O)C1OC1c1ccccc1 (configuration not stated),inactive
19,ClC1=C(Cl)C(Cl)(Cl)C(Cl)=C1Cl,inactive
20,CCCCCC/C=C/CCCCCCCC(=O)O,inactive
21,CC(C)(N=C=O)c1cccc(C(C)(C)N=C=O)c1,inactive
22,CN(CCOc1ccc(CC2SC(=O)NC2=O)cc1)c1ccccn1 (configuration not stated),inactive
23,Nc1c(S(=O)(=O)O)cc(Br)c2c1C(=O)c1ccccc1C2=O,inactive
24,CCCCCCCCCCCCOCC1CO1 (configuration not stated),inactive

# Target: Glucocorticoid receptor (Homo sapiens) (UniProt P04150)
# Sequence (P04150 whole entry, looked up): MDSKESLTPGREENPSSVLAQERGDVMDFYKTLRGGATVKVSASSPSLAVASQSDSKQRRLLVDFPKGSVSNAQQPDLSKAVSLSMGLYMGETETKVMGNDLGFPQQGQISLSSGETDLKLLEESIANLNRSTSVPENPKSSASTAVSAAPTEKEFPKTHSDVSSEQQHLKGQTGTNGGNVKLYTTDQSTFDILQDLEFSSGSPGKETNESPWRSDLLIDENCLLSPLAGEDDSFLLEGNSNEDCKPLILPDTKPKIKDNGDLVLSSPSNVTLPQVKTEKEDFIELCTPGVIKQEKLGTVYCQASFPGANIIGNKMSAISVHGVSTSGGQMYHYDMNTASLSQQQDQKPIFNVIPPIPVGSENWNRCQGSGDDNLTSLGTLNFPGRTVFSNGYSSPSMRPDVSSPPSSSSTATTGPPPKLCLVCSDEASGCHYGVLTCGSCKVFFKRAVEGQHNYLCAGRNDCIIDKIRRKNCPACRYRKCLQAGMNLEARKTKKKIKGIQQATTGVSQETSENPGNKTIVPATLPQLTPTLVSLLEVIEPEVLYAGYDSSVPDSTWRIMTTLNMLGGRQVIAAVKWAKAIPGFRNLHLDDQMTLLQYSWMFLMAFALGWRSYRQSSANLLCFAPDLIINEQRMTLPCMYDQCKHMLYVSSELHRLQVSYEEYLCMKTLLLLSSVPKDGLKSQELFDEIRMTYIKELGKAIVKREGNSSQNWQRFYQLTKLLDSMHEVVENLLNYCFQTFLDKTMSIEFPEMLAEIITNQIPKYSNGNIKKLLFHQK
# Assay: qHTS assay to identify small molecule agonists of the glucocorticoid receptor (GR) signaling pathway (AID 720691; active = well fitted activation curve with a large enough effect in the signal ratio in the repeat runs, not every such curve was filed as active; the % refers to the signal ratio)
# Conditions: GR-bla HeLa, beta-lactamase reporter ratio, 18 h; activation: at 62.4 µM (top of the series) unless noted
# In short: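 Agonist-mode qHTS in HeLa cells stably expressing a glucocorticoid-response-element beta-lactamase reporter. Fluorescence intensity read with FRET substrate (2 h, room temperature) after 18 h compound treatment at 37 C.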
row,SMILES,Potency
1,CCc1ccccc1O,inactive
2,CN(C)c1cccc(O)c1,inactive
3,CCCCC(CC)COC(C)=O (configuration not stated),inactive
4,CCCCCCCCCC(=O)O,inactive
5,OCC#CCO,inactive
6,CC1CC(OC(=O)c2ccccc2O)CC(C)(C)C1 (configuration not stated),inactive
7,CCCCCCC(C)(C)S,inactive
8,CC(=O)[C@@]1(O)CC[C@H]2[C@@H]3CCC4=CC(=O)CC[C@]4(C)[C@H]3CC[C@@]21C,inactive
9,Oc1ccc2ccccc2c1,inactive
10,CCOC(=O)C1OC1c1ccccc1 (configuration not stated),inactive
11,ClC1=C(Cl)C(Cl)(Cl)C(Cl)=C1Cl,inactive
12,CC(C)(N=C=O)c1cccc(C(C)(C)N=C=O)c1,inactive
13,CCCCCCCCCCCCOCC1CO1 (configuration not stated),inactive

# Target: Glucocorticoid receptor (Homo sapiens) (UniProt P04150)
# Assay: qHTS assay to identify small molecule antagonists of the glucocorticoid receptor (GR) signaling pathway (AID 720692; active = well fitted inhibition curve with a large enough effect in the signal ratio in the repeat runs, not every such curve was filed as active; the % refers to the signal ratio; note: potency is the fitted concentration of half-maximal effect)
# Conditions: GR-bla HeLa, beta-lactamase FRET ratio, dexamethasone-stimulated, 18 h; series mostly up to 58.5 µM
# In short: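 Inhibition of dexamethasone-driven (5 nM final) beta-lactamase expression was measured in GRE-reporter HeLa cells over 18 h at 37C. Fluorescence was read after 2 h with the B/G FRET substrate at room temperature.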
row,SMILES,Potency
1,CCc1ccccc1O,inactive
2,CN(C)c1cccc(O)c1,inactive
3,O=C1N=C(O)CN1/N=C/c1ccc(-c2ccc([N+](=O)[O-])cc2)o1,inactive
4,CCCCC(CC)COC(C)=O (configuration not stated),inactive
5,CCCCCCCCCC(=O)O,inactive
6,OCC#CCO,inactive
7,Cc1cc(NS(=O)(=O)c2ccc(N)cc2)no1,inactive
8,CC1CC(OC(=O)c2ccccc2O)CC(C)(C)C1 (configuration not stated),inactive
9,O=C1CCCCC1,inactive
10,O=C(O)c1ccc([N+](=O)[O-])cc1,inactive
11,CCCCCCC(C)(C)S,inactive
12,CC(=O)[C@@]1(O)CC[C@H]2[C@@H]3CCC4=CC(=O)CC[C@]4(C)[C@H]3CC[C@@]21C,1.07 µM (active) and 275 nM (active)
13,CCCCCCCCCCC=CC1CC(=O)OC1=O (configuration not stated),15.6 µM (active) and 49 µM (active)
14,Cc1cc(O)cc(C)c1Cl,inactive
15,NCCNCCNCCNCCN,inactive
16,Cc1ccc(C(=O)O)o1,inactive
17,CCCCOCCOCCOC(=O)CCCCC(=O)OCCOCCOCCCC,inactive
18,OC1CCCC1,inactive
19,Oc1ccc2ccccc2c1,inactive
20,CCOC(=O)C1OC1c1ccccc1 (configuration not stated),inactive
21,ClC1=C(Cl)C(Cl)(Cl)C(Cl)=C1Cl,13.8 µM (active)
22,CCCCCC/C=C/CCCCCCCC(=O)O,inactive
23,O=Nc1ccc(O)cc1,inactive
24,CC(C)(N=C=O)c1cccc(C(C)(C)N=C=O)c1,inactive
25,NC(=O)NNc1ccccc1,inactive
26,CCCCCCCCCCCCOCC1CO1 (configuration not stated),inactive
